Experimental data from article PMC12820563, “FoxP3 forms a head-to-head dimer in vivo and stabilizes its multimerization on adjacent microsatellites”.
Over roughly 16,000 sequences, “rpm ratio (pull-down/input)” has its median near 0.94; the highest 2% begin near 1.7. The sample holds the highest values, similar sequences and a random draw of the others, so the mix is not that of the screen.

target: T1, MBP-FoxP1dN (Mus musculus, UniProt P58462 326-579); assay: PD-seq (MBP pull-down with sequencing); 20 mM Tris-HCl pH 7.5, 100 mM NaCl, 1.5 mM MgCl2, 0.4 uM protein, 0.1 uM dsDNA library, 30 min, room temperature, amylose pull-down; high values mean tight binding; settings: protein: recombinant; tags: His6-MBP; chain copies: 2; dsDNA, one strand shown
T1 sequence: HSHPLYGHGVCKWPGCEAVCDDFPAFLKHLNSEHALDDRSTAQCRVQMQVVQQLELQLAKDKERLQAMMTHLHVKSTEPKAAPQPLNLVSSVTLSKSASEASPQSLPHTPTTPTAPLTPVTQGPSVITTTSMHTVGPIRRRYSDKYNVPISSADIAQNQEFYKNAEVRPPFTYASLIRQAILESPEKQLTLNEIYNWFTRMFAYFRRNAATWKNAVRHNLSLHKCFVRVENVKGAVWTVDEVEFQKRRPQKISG
How it was run: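 E. coli-expressed mouse FoxP3 or FoxP1 fragment, N-terminus removed and tagged with His6-MBP, was used at 0.4 µM against 0.1 µM of a Klenow-filled degenerate double-stranded DNA library. After 30 min at room temperature in Tris pH 7.5 buffer with NaCl and MgCl2, complexes were pulled down on amylose resin and washed three times. Binding is pull-down over input reads-per-million enrichment from pooled replicates of the proteinase K-released, PCR-barcoded, Illumina-sequenced DNA.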

| Sequence | binding signal |
| --- | --- |
| GATGATTGTTCTCCCAGCTGATGAATTCCTCAAGTCGAGTAAACAAATTTTCCTAATCTTTCTGTTCAAGCGCCATCTAC | 0.819 RPM ratio (pull-down/input) |
| GATGATTGTTCTCCCAGCTGATGAATTTACCTCCTCGAGTAAACAAATTTTCCTAATCTTTCTGTTCAAGCGCCATCTAC | 1.07 RPM ratio (pull-down/input) |
| GATGATTGTTCTCCCAGCTGATGAATTTGTTTACTCGAGTAAACAAATTTTCCTAATCTTTCTGTTCAAGCGCCATCTAC | 2.62 RPM ratio (pull-down/input) |
| GATGATTGTTCTCCCAGCTGATGAATTAGAAGCTTCGAGTAAACAAATTTTCCTAATCTTTCTGTTCAAGCGCCATCTAC | 0.996 RPM ratio (pull-down/input) |
| GATGATTGTTCTCCCAGCTGATGAATTTGACACATCGAGTAAACAAATTTTCCTAATCTTTCTGTTCAAGCGCCATCTAC | 0.966 RPM ratio (pull-down/input) |
| GATGATTGTTCTCCCAGCTGATGAATTATTGCAATCGAGTAAACAAATTTTCCTAATCTTTCTGTTCAAGCGCCATCTAC | 1.49 RPM ratio (pull-down/input) |
| GATGATTGTTCTCCCAGCTGATGAATTGTTTGTCTCGAGTAAACAAATTTTCCTAATCTTTCTGTTCAAGCGCCATCTAC | 2.6 RPM ratio (pull-down/input) |
| GATGATTGTTCTCCCAGCTGATGAATTCCAAGTATCGAGTAAACAAATTTTCCTAATCTTTCTGTTCAAGCGCCATCTAC | 0.949 RPM ratio (pull-down/input) |
| GATGATTGTTCTCCCAGCTGATGAATTCGATCCGTCGAGTAAACAAATTTTCCTAATCTTTCTGTTCAAGCGCCATCTAC | 0.886 RPM ratio (pull-down/input) |
| GATGATTGTTCTCCCAGCTGATGAATTACATTCCTCGAGTAAACAAATTTTCCTAATCTTTCTGTTCAAGCGCCATCTAC | 1.2 RPM ratio (pull-down/input) |
| GATGATTGTTCTCCCAGCTGATGAATTATTGTTTTCGAGTAAACAAATTTTCCTAATCTTTCTGTTCAAGCGCCATCTAC | 2.83 RPM ratio (pull-down/input) |
| GATGATTGTTCTCCCAGCTGATGAATTCCTTTAGTCGAGTAAACAAATTTTCCTAATCTTTCTGTTCAAGCGCCATCTAC | 0.819 RPM ratio (pull-down/input) |
| GATGATTGTTCTCCCAGCTGATGAATTTCTGATGTCGAGTAAACAAATTTTCCTAATCTTTCTGTTCAAGCGCCATCTAC | 1.23 RPM ratio (pull-down/input) |
| GATGATTGTTCTCCCAGCTGATGAATTTCTTGATTCGAGTAAACAAATTTTCCTAATCTTTCTGTTCAAGCGCCATCTAC | 1.01 RPM ratio (pull-down/input) |
| GATGATTGTTCTCCCAGCTGATGAATTGTTTTCTTCGAGTAAACAAATTTTCCTAATCTTTCTGTTCAAGCGCCATCTAC | 2.03 RPM ratio (pull-down/input) |
| GATGATTGTTCTCCCAGCTGATGAATTAATAATATCGAGTAAACAAATTTTCCTAATCTTTCTGTTCAAGCGCCATCTAC | 1.51 RPM ratio (pull-down/input) |

| Sequence | binding signal |
| --- | --- |
| GATGATTGTTCTCCCAGCTGATGAATTCTAAAGATCGAGTAAACAAATTTTCCTAATCTTTCTGTTCAAGCGCCATCTAC | 0.85 RPM ratio (pull-down/input) |
| GATGATTGTTCTCCCAGCTGATGAATTTATATTGTCGAGTAAACAAATTTTCCTAATCTTTCTGTTCAAGCGCCATCTAC | 2.36 RPM ratio (pull-down/input) |
| GATGATTGTTCTCCCAGCTGATGAATTTGATATGTCGAGTAAACAAATTTTCCTAATCTTTCTGTTCAAGCGCCATCTAC | 1 RPM ratio (pull-down/input) |
| GATGATTGTTCTCCCAGCTGATGAATTATGTTATTCGAGTAAACAAATTTTCCTAATCTTTCTGTTCAAGCGCCATCTAC | 2.18 RPM ratio (pull-down/input) |
| GATGATTGTTCTCCCAGCTGATGAATTCTGTTTTTCGAGTAAACAAATTTTCCTAATCTTTCTGTTCAAGCGCCATCTAC | 1.99 RPM ratio (pull-down/input) |
| GATGATTGTTCTCCCAGCTGATGAATTTCTTATCTCGAGTAAACAAATTTTCCTAATCTTTCTGTTCAAGCGCCATCTAC | 0.829 RPM ratio (pull-down/input) |
| GATGATTGTTCTCCCAGCTGATGAATTTGTTAGTTCGAGTAAACAAATTTTCCTAATCTTTCTGTTCAAGCGCCATCTAC | 1.78 RPM ratio (pull-down/input) |
| GATGATTGTTCTCCCAGCTGATGAATTAATGATGTCGAGTAAACAAATTTTCCTAATCTTTCTGTTCAAGCGCCATCTAC | 1.2 RPM ratio (pull-down/input) |
| GATGATTGTTCTCCCAGCTGATGAATTTTTGCTGTCGAGTAAACAAATTTTCCTAATCTTTCTGTTCAAGCGCCATCTAC | 1.59 RPM ratio (pull-down/input) |
| GATGATTGTTCTCCCAGCTGATGAATTGCATCCCTCGAGTAAACAAATTTTCCTAATCTTTCTGTTCAAGCGCCATCTAC | 1.46 RPM ratio (pull-down/input) |
| GATGATTGTTCTCCCAGCTGATGAATTTTTATCATCGAGTAAACAAATTTTCCTAATCTTTCTGTTCAAGCGCCATCTAC | 1.36 RPM ratio (pull-down/input) |
| GATGATTGTTCTCCCAGCTGATGAATTTTATATGTCGAGTAAACAAATTTTCCTAATCTTTCTGTTCAAGCGCCATCTAC | 0.988 RPM ratio (pull-down/input) |
| GATGATTGTTCTCCCAGCTGATGAATTTTTGTACTCGAGTAAACAAATTTTCCTAATCTTTCTGTTCAAGCGCCATCTAC | 1.14 RPM ratio (pull-down/input) |
| GATGATTGTTCTCCCAGCTGATGAATTTTGTAAATCGAGTAAACAAATTTTCCTAATCTTTCTGTTCAAGCGCCATCTAC | 1.5 RPM ratio (pull-down/input) |
| GATGATTGTTCTCCCAGCTGATGAATTCCGGGATTCGAGTAAACAAATTTTCCTAATCTTTCTGTTCAAGCGCCATCTAC | 0.754 RPM ratio (pull-down/input) |
